From PubChem
In the library only some 1.3% were active in any assay of this set; here they are far more common.
NCOA3 inh – SRC3 coactivator transcriptional activity inhibitors, primary screen, cell-based, luminescence; Nuclear receptor coactivator 3 (Homo sapiens), Q9Y6Q9; HEK293 GAL4-SRC3 luciferase reporter; inhibition, % at 3.6 µM; hit rate 0.17% among 360,000;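 active = inhibition above a per-campaign cutoff, the mean of all compounds plus 3 SD, cut at about 60% in these data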;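 also: 0% = DMSO-treated cells and 100% = gossypol-treated cells at 36 µM; higher means less SRC3-driven luciferase light from the GAL4 reporter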
NCOA2 inhibitor – inhibition of GAL4-SRC2 driven luciferase reporter, primary screen, SRC2 inhibitor project, cell-based, luminescence; Nuclear receptor coactivator 2 (Homo sapiens), Q15596; HEK293 GAL4-SRC2 luciferase reporter; inhibition, % at 9 µM; hit rate 0.17% among 370,000;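 active = inhibition above the mean inhibition of all tested compounds plus 3 SD, set per campaign, cut at about 52% in these data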;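 also: 0% = DMSO treated cells and 100% = cells given Gossypol at 36 µM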
COUP-TFII inh – NR2F2 transcriptional activity inhibitors, primary screen, cell-based, luciferase reporter, HEK293T, luminescence; COUP transcription factor 2 (Homo sapiens), P24468; HEK293T NGFI-A luciferase reporter; inhibition, % at 8.6 µM; hit rate 0.7% among 370,000;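 active = inhibition above a per-plate cutoff, mean inhibition of test wells between control levels plus 3 SD, cut at about 38% in these data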;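 also: cells cotransfected with COUP-TFII expression vector driving the NGFI-A reporter; 0% = median of COUP-TF2 test wells and 100% = reporter-only cells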
Target sequence (P24468 whole entry, looked up): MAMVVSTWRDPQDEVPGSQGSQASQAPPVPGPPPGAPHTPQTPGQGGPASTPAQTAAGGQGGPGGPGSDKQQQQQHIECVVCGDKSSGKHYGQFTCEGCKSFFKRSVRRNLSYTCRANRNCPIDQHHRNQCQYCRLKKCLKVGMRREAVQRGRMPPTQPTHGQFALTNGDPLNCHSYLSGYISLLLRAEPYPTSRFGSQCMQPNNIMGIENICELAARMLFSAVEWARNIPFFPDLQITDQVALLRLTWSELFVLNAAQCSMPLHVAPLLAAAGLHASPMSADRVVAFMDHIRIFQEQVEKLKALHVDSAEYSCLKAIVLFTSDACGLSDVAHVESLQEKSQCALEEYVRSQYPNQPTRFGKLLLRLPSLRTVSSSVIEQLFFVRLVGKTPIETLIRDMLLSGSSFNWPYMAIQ
NR5A2 inv ag – LRH-1 (NR5A2) inverse agonists, primary screen, cell-based, luminescence, HEK293T, StAR-luciferase reporter; LRH-1 transfected, 24 h; hit rate 0.13% among 360,000; inhibition, % at 3.6 µM;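 active = inhibition above the mean inhibition of all tested compounds plus 3 SD, cut at about 73% in these data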;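 also: 0% = DMSO wells and 100% = reporter-only cells lacking LRH-1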
SRC1 inh – SRC1 coactivator transcriptional activity inhibitors, primary screen, cell-based, luminescence; Nuclear receptor coactivator 1 (Homo sapiens), Q15788; HEK293 GAL4-SRC1 luciferase reporter; inhibition, % at 3.6 µM; hit rate 0.12% among 360,000; AID 588354, 2011;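 active = inhibition above the campaign mean plus 3 SD, with each screening campaign given its own cutoff, cut at about 60% in these data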;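 also: 0% = DMSO treated cells and 100% = gossypol at 36 µM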
Gli-Sufu antag – Gli-Sufu pathway antagonists, primary screen, luciferase luminescence, Sufu-KO-LIGHT cells, uHTS. Sufu-KO-LIGHT fibroblasts, Gli luciferase reporter luminescence. inhibition, % at 5 µM. hit rate 0.74% among 340,000. AID 588413, 2011;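 active = inhibition above about 55%, limit read from the data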;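 also: 0% = DMSO-treated cells and 100% = wells with medium but no cells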
* = called active by the depositor; . = no result given.

SMILES | NCOA3 inh | NCOA2 inhibitor | COUP-TFII inh | NR5A2 inv ag | SRC1 inh | Gli-Sufu antag
C/C(=N\NC(=O)c1cc(-c2cccs2)nc2ccccc12)c1ccccn1 | -7 | -1 | -3 | 20 | 14 | 93*
COc1ccccc1NC1=C(N2CCCCC2)C(=O)c2ccccc2C1=O | 80* | . | . | 97* | 74* | 12
CCN(CC)S(=O)(=O)c1cccc(C(=O)N/N=C(\C)c2ccc(O)cc2O)c1 | 70* | 37 | 2 | -17 | -14 | -4
COc1ccc(/C=C/c2c([N+](=O)[O-])c(=O)n(C)c(=O)n2C)cc1OC | -24 | -5 | -8 | -10 | -15 | -8
CCN(CC)S(=O)(=O)c1ccc(C(=O)Nc2cc(C)cc(C)c2)cc1 | -8 | 16 | 6 | 1 | 9 | -1
COc1ccc(C(C(=O)N(C)C2CCCC2)N(Cc2ccc(F)cc2)C(=O)c2ncn[nH]2)cc1OC (stereo not drawn) | . | -8 | -14 | . | . | .
O=C(O)CC(SCC(=O)Nc1ccc(Cl)c(S(=O)(=O)N2CCOCC2)c1)C(=O)O (stereo not drawn) | 4 | 17 | -7 | 3 | 0 | -1
COC(=O)c1cc2sccc2n1Cc1nc(-c2ccc(OC)cc2)oc1C | -1 | -13 | 39* | -12 | -18 | 4
C[C@@]12C(=O)OC(=O)[C@]1(C)C1CCC2O1 | 71* | 61* | 66* | 59 | 53 | 40
C/C(=N\Nc1nc2ccccc2[nH]1)c1ccccn1 | 79* | -59 | -43 | 84* | 75* | .
O=S1(=O)Nc2c(ccc3cccnc23)-c2ccccc21 | -80 | . | . | 59 | -10 | 82*
Cc1ccc(N(Cc2cc(=O)[nH]c3ccccc23)C(=O)CCl)c(C)c1 | 42 | 69* | 8 | 60 | 27 | 4
CCOC(=O)c1sc(NC(=O)CSc2n[nH]c(-c3ccccc3)n2)c(C#N)c1C | 2 | -14 | -2 | -2 | -24 | 16
Cc1ccnc2c1ccc1cccnc12 | -50 | 52 | -3 | 71 | 7 | 92*
Cn1nnc(NC(=O)C(c2ccccc2)c2ccccc2)n1 | 11 | 15 | 7 | 16 | -9 | 9
CSC(=S)NN=C(C)c1cccc(C)n1 | -20 | -23 | 7 | -18 | -21 | 92*
CC(C)(C)OC(=O)NCc1cc(F)ccc1/C=C/S(=O)(=O)NCc1ccc(F)cc1 | . | 23 | -3 | . | . | .
CCN1CCN(CCOc2ccc(Cl)cc2)CC1 | 3 | -34 | -25 | 4 | -6 | 6
COC(=O)c1cc(O)cc(OC)c1Oc1cc(C)cc(O)c1C(=O)O | 68* | -18 | 5 | 59 | 58 | -8
CN=c1scc(-c2ccc(F)cc2)n1/N=C/c1ccc(O)c(O)c1 | -82 | 11 | 22 | -145 | -83 | 58*
CCCCN(C)C(=O)C1CCN(S(=O)(=O)c2ccc3[nH]c(=O)oc3c2)CC1 | . | -10 | 14 | . | . | .
CN(C)CCNCCCNc1c2ccccc2nc2cccc([N+](=O)[O-])c12 | -15 | -14 | -1 | 6 | 1 | 62*
CC[C@@H](C(=O)[C@@H](C)[C@@H](O)[C@H](C)[C@@H]1O[C@@H]([C@@H](CC)C(=O)O)CC[C@@H]1C)[C@H]1O[C@]2(C=C[C@@H](O)[C@]3(CC[C@@](C)([C@H]4CC[C@](O)(CC)[C@H](C)O4)O3)O2)[C@H](C)C[C@@H]1C | 62* | 2 | 45* | 86* | -39 | 90*
O=S1(=O)N[C@H](Cc2ccccc2)COc2cccc(NCCO)c21 | . | -5 | 10 | . | . | .
Cc1ccc(S(=O)(=O)c2cccc(S(=O)(=O)N3CCOCC3)c2)cc1S(=O)(=O)N1CCOCC1 | 4 | 7 | -5 | -2 | -6 | 11
SMILES | NCOA3 inh | NCOA2 inhibitor | COUP-TFII inh | NR5A2 inv ag | SRC1 inh | Gli-Sufu antag
Cc1ccc(C2NC(=O)c3n[nH]c(C)c32)cc1 (stereo not drawn) | . | 11 | 2 | . | . | .
O=C(COC(=O)CCc1nc2ccccc2s1)Nc1nc(-c2ccccc2)cs1 | -13 | -16 | -6 | -45 | -30 | -23
N#Cc1cc2c(nc1SC1CC(=O)N(c3ccccc3)C1=O)CCC2 (stereo not drawn) | 77* | . | . | 37 | 59 | 20
COc1ccc(/C=C2\CN(Cc3ccccc3)C/C(=C\c3ccc(OC)c(O)c3)C2=O)cc1O | 43 | 52* | 4 | 16 | 33 | 9
Cc1sc2ncnc(NCC3CCCO3)c2c1C (stereo not drawn) | 11 | 16 | 11 | 23 | -7 | 22
COc1ccc(C(=O)N/N=C/c2cc(Br)ccc2O)cc1OC | 64* | 18 | -17 | 20 | 34 | 19
O=C(O)CCSCC(=O)c1ccc2c(c1)OCCO2 | 22 | 56* | 34 | 8 | 11 | 0
C/C(=N\NC(=O)c1cc2ccccc2cc1O)c1ccccn1 | -18 | -5 | -2 | -9 | -42 | 90*
CNC(=O)/C(C#N)=C/c1c(N(Cc2ccccc2)Cc2ccccc2)nc2c(C)cccn2c1=O | 25 | 21 | 20 | 6 | -9 | 12
COc1ccc(/C=N\NC(=O)Cc2cccs2)c(OC)c1OC | . | -23 | -17 | . | . | .
COc1ccc(Cl)cc1C(=O)Nc1nc2ccccc2[nH]1 | -25 | 54* | 29 | -17 | -28 | -80
CCOC(=O)C1=C(C)N=C2SC(C)C(=O)N2C1c1cccc(F)c1 (stereo not drawn) | -15 | -1 | -7 | -8 | -4 | 5
Clc1ccccc1-c1nnc2sc(CCc3ccccc3)nn12 | 2 | 0 | 13 | 12 | 3 | -2
COc1ccc(/C=N/Nc2cc(C)nc3ccccc23)cc1 | 20 | 5 | 12 | 12 | 20 | 55*
Cc1ccc(-n2nnnc2Sc2ccc(S(=O)(=O)NCCN(C)C)cc2[N+](=O)[O-])cc1 | 67* | 50 | -9 | 36 | 18 | 13
C[C@H]1CCC/C=C/C(=O)c2c(cc(O)c(Cl)c2O)CC(=O)O1 | . | 10 | -30 | . | . | .
CCS(=O)(=O)Nc1ccc2c(c1)C(=O)N(C)[C@@H]1CC[C@H](CC(=O)N[C@@H]3CCN(Cc4ccccc4)C3)O[C@H]1CO2 | . | 17 | -13 | . | . | .
COc1ccc(CCNC(=O)c2nnn(-c3ccc4c(c3)OCCO4)c2N)cc1OC | 58 | 55* | 93* | 48 | 58 | 49
COC(=O)[C@]12C[C@H](CC(=O)NCC3CCCCC3)C(=O)N(Cc3ccc4c(c3)OCO4)C1=C[C@H](C(C)(C)C)O[C@@H]2C | . | -2 | 0 | . | . | .
O=C(Nc1sc2c(c1C(=O)NCCCO)CCCC2)c1ccccc1 | 6 | -27 | -12 | 11 | 86* | 8
CC(C)CNS(=O)(=O)CC1NCc2ccccc21 (stereo not drawn) | . | -2 | -17 | . | . | .
O=C(N[C@H](C(=O)N1CCC[C@H]1C(=O)NC1CCCC1)C1CCCCC1)c1ccc(Cl)c(Cl)c1 | . | -20 | 3 | . | . | .
C=CCN1C(=O)[C@@H](CC(=O)NCc2ccccc2)[C@]2(C(=O)OC)CCCCC=C12 | . | -14 | -19 | . | . | .
O=C(CSc1nnc(-c2cccnc2)n1Cc1ccco1)Nc1ccc(Cl)c(Cl)c1 | . | -3 | 26 | . | . | .
